Pol beta inh = qHTS Assay for Inhibitors of DNA Polymerase Beta; Potency, µM (titrated, usually from 114 µM), inactives show at the top dose activity change, negative = inhibition, hits mostly inhibitors; Pol beta primer extension/strand displacement, fluorescence kinetic; 340,000 compounds, 1.3% hits; AID 485314, 2010; P06746; note: % is set by controls: 0 for no effect and ±100 for the full control effect
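Homogeneous kinetic assay of primer extension and strand displacement by 10 nM Pol beta, preincubated 15 min at room temperature with compound before 50 nM substrate (final) was added. Read at 0 and 10 min; four-parameter Hill fit.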
POLH inh = qHTS for Inhibitors of Polymerase Eta | 390,000 compounds, 1.2% hits | Potency, µM (series often up to 114 µM), for inactives: top-dose activity change, negative = inhibition, most hits filed as inhibitors | recombinant Pol eta, fluorescent DNA replication assay | AID 588591, 2011; note: % is set by controls: 0 for no effect and ±100 for the full control effect
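Pol eta at 10 nM preincubated with compounds 15 min at room temperature; reaction started with fluorescent substrate (50 nM final) and read kinetically at 0 and 10 min.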
POLK inh = qHTS for Inhibitors of Polymerase Kappa. DNA polymerase kappa (Homo sapiens), Q9UBT6. purified Pol kappa, fluorescent DNA synthesis assay, 10 min. Potency, µM (series often up to 107 µM), without a hit: at the highest dose activity, negative = inhibition, actives largely listed as inhibitors. 400,000 compounds, 0.53% hits. AID 588579, 2011; note: % is set by controls: 0 for no effect and ±100 for the full control effect
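50 nM final substrate added after 15 min RT preincubation of 10 nM Pol kappa with compound; fluorescence read at 0 and 10 min.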
POLI inh = qHTS for Inhibitors of Polymerase Iota; Pol iota fluorescent replication assay, 10 min; 390,000 compounds, 1% hits; Potency, µM (top dose mostly 115 µM), without a hit: top-dose activity, negative = inhibition, hits mostly inhibitors; AID 588590, 2011; DNA polymerase iota (Homo sapiens), Q9UNA4
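Fluorescent replication assay read twice, at 0 min and 10 min after adding 50 nM (final) substrate. Enzyme (10 nM) and compounds were first incubated 15 min at room temperature; enzyme-free buffer wells were negative controls.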
FEN1 inh = qHTS Assay for the Inhibitors of Human Flap endonuclease 1 (FEN1); P39748; Recombinant FEN1 flap cleavage, fluorescence, 15 min; Potency, µM (top dose mostly 114 µM), for inactives: at the top dose activity change, negative = inhibition, actives largely listed as inhibitors; 390,000 compounds, 0.35% hits; note: % is set by controls: 0 for no effect and ±100 for the full control effect; nearly all actives have a fitted effect of over 65% in size
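In this screen, 50 nM flap DNA substrate was added to 10 nM FEN1 pretreated with compound for 15 min at room temperature; cleavage was followed with reads at 0 and 15 min, and Hill fitting gave concentration–response parameters.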
TDP1 inh = qHTS Assay for Inhibitors of Tyrosyl-DNA Phosphodiesterase (TDP1) | AID 485290, 2010 | 350,000 compounds, 0.28% hits | Tyrosyl-DNA phosphodiesterase 1 (Homo sapiens), Q9NUW8 | Potency, µM (series often up to 130 µM), inactives show at the highest dose activity change, negative = inhibition, most hits filed as inhibitors | recombinant TDP1, AlphaScreen DNA substrate cleavage; note: % is set by controls: 0 for no effect and ±100 for the full control effect; nearly all actives have a fitted effect of over 40% in size
Target sequence (Q9NUW8 whole entry, looked up): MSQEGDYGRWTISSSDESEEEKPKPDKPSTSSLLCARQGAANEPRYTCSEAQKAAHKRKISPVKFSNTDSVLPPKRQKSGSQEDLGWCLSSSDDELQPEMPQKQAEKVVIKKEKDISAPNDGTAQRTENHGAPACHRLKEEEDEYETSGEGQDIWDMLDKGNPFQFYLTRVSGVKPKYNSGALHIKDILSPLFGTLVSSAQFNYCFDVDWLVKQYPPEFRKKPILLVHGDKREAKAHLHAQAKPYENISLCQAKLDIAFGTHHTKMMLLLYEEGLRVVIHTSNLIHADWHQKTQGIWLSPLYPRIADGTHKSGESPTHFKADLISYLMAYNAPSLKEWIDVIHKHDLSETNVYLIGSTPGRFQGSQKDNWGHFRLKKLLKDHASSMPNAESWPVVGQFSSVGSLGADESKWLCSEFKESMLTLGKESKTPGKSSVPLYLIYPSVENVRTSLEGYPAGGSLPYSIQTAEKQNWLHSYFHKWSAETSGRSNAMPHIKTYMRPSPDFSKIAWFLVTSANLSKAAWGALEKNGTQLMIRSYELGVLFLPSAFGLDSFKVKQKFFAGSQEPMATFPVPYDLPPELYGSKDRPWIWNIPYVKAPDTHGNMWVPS
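Enzyme-compound mixtures sat 15 min at room temperature, followed by a 5 min reaction with 15 nM final substrate and 10 min with AlphaScreen beads. Recombinant human Tdp1 was used at 1 nM final.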
An asterisk follows results filed as active; ? = inconclusive; . = not tested or not shown. An excerpt weighted towards active compounds, which were near 2.4% of everything screened. Calls come from the whole dose curve; as a rule, active = well fitted curve in the direction sought with a large enough effect; inconclusive = small, poorly fitted or top-dose-only effect, or another doubt; inactive = no such curve, though single readings can be large; an effect the other way counts as inactive or inconclusive. Potency is the fitted concentration of half-maximal effect.

SMILES	Pol beta inh	POLH inh	POLK inh	POLI inh	FEN1 inh	TDP1 inh
CN(c1ccccc1)S(=O)(=O)c1cccc(C(=O)OCC(=O)NCc2ccco2)c1	-1.0%	-28.1%	-4.7%	84.8%	4.0%	8.6%
COc1cc(C(=O)N2CC(=O)Nc3ccc(C)cc3C2c2ccc(F)cc2)cc(OC)c1OC (stereo unspecified)	0.8%	-10.6%	-0.8%	-5.9%	6.6%	5.9%
COc1ccc(OCC(=O)Nc2ccccc2Cl)cc1	17.8µM*	-2.8%	-0.7%	23.7%	1.1%	0.0%
CCOc1cc(/C=C2/C(=N)N3N=C(C)SC3=NC2=O)ccc1OS(=O)(=O)c1ccc(C)cc1	-26.8%	?	-19.1%	?	-10.2%	2.2%
O=C(CCS(=O)(=O)c1ccccc1)N(CCCN1CCOCC1)c1nc2c(F)cccc2s1	.	-5.3%	-18.9%	4.6%	-9.2%	0.0%
Cc1oc(-c2cccc(Cl)c2)nc1CN1CCC(C(=O)NC(C)C)CC1	14.6%	-16.1%	-19.6%	89.1µM*	-3.6%	4.6%
N=c1c(C(=O)NCc2ccc3c(c2)OCO3)cc2c(=O)n3ccccc3nc2n1Cc1cccnc1	39.8µM*	?	-20.1%	39.8µM*	?	4.3%
CCc1cccc(C)c1NC(=O)Cn1c(=O)n(-c2ccc(C)cc2)c(=O)c2c1cnn2C	-13.4%	-9.2%	-0.1%	-0.8%	-1.5%	5.9%
CS(=O)(=O)c1ccc2nc(NC(=O)c3ccccc3)sc2c1	-0.7%	-14.5%	-2.3%	112.0%	4.2%	.
CCN(CC)CCn1nc2c3c(cccc3c1=O)-c1ccccc1-2	10µM*	-9.5%	-64.4%	?	?	6.0%
O=C(Nc1ncc([N+](=O)[O-])s1)c1ccccc1Br	?	50.1µM*	?	28.2µM*	15.3%	7.7%
CN(C)c1ccc(/C=C/c2ncnc3ccccc23)cc1	.	.	?	39.8µM*	?	.
COc1cccc(C(=O)/C=C/Nc2ccc(S(=O)(=O)Nc3cnc4ccccc4n3)cc2)c1	2.7%	15.8µM*	-14.4%	?	0.9%	0.6%
Cc1cc(C)cc(NC2=CC(c3cccc(F)c3)N(c3cc(C)cc(C)c3)C2=O)c1 (stereo unspecified)	7.5%	.	-2.0%	4.8%	-0.6%	-1.9%
O=[N+]([O-])c1cc(-c2nc(-c3ccccc3)no2)ccc1NC1CCCCC1	-1.3%	-20.4%	5.6%	43.8%	-6.3%	8.6%
COc1ccc(-c2nn(-c3ccccc3)cc2C(=O)Nc2cccc(C(=O)O)c2)cc1[N+](=O)[O-]	35.5µM*	-11.8%	-26.1%	-16.8%	?	22.4µM*
CCOc1ccc(N=Nc2c(=O)[nH]n3c(=O)c4c([nH]c23)CCCC4)cc1	50.1µM*	-18.1%	-12.4%	19.6%	-6.6%	13.2%
Cc1nn(C)c2c1c(-c1ccccc1)cc(=O)n2Cc1ccccc1Cl	-0.8%	-8.4%	0.0%	-7.0%	-20.4%	4.5%
CCc1nc2ccc(C(=O)O)cc2nc1CC	-24.0%	14.1µM*	-2.1%	-2.5%	-3.6%	-2.3%
COc1ccc(C(=O)N2CCOC2CNC(=O)C(=O)NCc2ccccc2Cl)cc1 (stereo unspecified)	0.7%	-13.7%	-9.5%	16.2%	-0.9%	0.8%
COc1ccc(NC(=O)Cn2nnc(-c3nc(-c4ccncc4)no3)c2N)cc1OC	79.4µM*	.	-5.9%	25.3%	12.0%	0.0%
COc1cccc(C(=O)N/N=C(\C)c2ccc(NC(=O)Cc3ccccc3)cc2)c1OC	-15.8%	-13.5%	-17.9%	59.3%	0.7%	2.1%
COc1cc(NC(=O)c2cnc(N)s2)cc(C(=O)Nc2cccc(C(F)(F)F)c2)c1	1.7%	-8.6%	-12.1%	2.24µM*	56.2µM*	-8.3%
COc1ccc(/C=C(\C#N)c2nc3ccccc3[nH]2)cc1O	25.1µM*	79.4µM*	-34.1%	?	-1.9%	.
COc1cccc(C2c3c(ncn(-c4ccccc4C)c3=N)Oc3ccc4ccccc4c32)c1 (stereo unspecified)	.	.	.	.	.	4.3%
